± gives the standard deviation of the averaged measurements.

The assay concerns ipsdienol A-neuron OSN class. Put plainly: net action potential response of A-neuron (blank-subtracted) (spikes/s (Hz)); higher = stronger excitation. As to conditions: 10 µg on filter paper; neuron: A neuron (large spike amplitude). On the procedure:
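Single sensillum recordings from antennal olfactory sensilla of live adult Ips typographus. Each compound was 10 µg in paraffin oil on filter paper, delivered as a 0.5 s puff. Net response = spikes in the first 0.5 s of response minus the 0.5 s pre-stimulus count, doubled to give Hz, with blank response subtracted. Values are for the large-spike A-neuron class of each of seven sensillum types that co-house the lanierone B-neuron; N = 1-4 sensilla, averaged.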
For `C=CCc1ccc(OC)cc1` [Estragole], the “net action potential response” value worked out at 2.67 ± 1.1.
In the case of `Cc1ccccc1` [Toluene] it was -1.33 ± 5; in that of `O=Cc1ccccc1` [Benzaldehyde], 2 ± 4.

The values above are taken from the supplement of paper PMC11577813, “Eurasian spruce bark beetle detects lanierone using a highly expressed specialist odorant receptor, present in several functional sensillum types” (BMC Biology, 2024).
